This is part of a sample that, as a whole, favours compounds with a hit. Of some 83,000 tested, about 20% had one in any assay.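 Testing used 96-well plates and a 48-hour single-concentration exposure. Example: -40 means 40% of the starting cells died.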 A number with no mark means an inactive call. Active and inactive are the calls of the source. The calls were made as follows: active = growth percent below 10; inactive = the rest.

For this assay, the system named is HOP-62 NSCLC. Kind of assay: NCI-60 one-dose screen, 48 h (100 = growth as untreated, 0 = no growth, -100 = all killed). Conditions: 10 µM unless noted.
In the case of `Clc1cccc(Nc2ncnc3ccc(-c4cnc5[nH]ccc5c4)cc23)c1`, the growth is 86.9%. For `Nc1cc(C(=O)NC[C@H]2CN(c3ccc(N4CCC(C(=O)O)CC4)cc3)C(=O)O2)ccc1Cl`, the growth is 99%. In the case of `N#CSCC1CC(O)(c2ccccc2)CC(c2ccc(F)cc2)O1` (stereo not given) it was -36.8% (active); in that of `CCOC(=O)c1ccc2c(c1)nc(-c1ccccc1)n2C1CCCCC1`, 65%. The result for `Cc1cn(-c2cc(NC(=O)c3cncc(C#Cc4cnc(N)c5ncccc45)c3)cc(C(F)(F)F)c2)cn1` reads 70.9%; that for `CCN(CC)Cc1cc(C=C2C(=O)NC(=S)NC2=O)cc(OC)c1O`, 106%; that for `COc1cc(/C=C/C(=O)c2ccc(F)cc2)ccc1OCCCCOc1ccc(/C=C/C(=O)c2c(C)nc3ccccc3c2C)cc1OC`, 90.2%.

With `O=C1/C(=C/c2cccc(F)c2)CN(C(=O)C(Cl)Cl)C/C1=C\c1cccc(F)c1`, the growth was -25.8% (active). The result for `N#Cc1ccc(O)c(C2=NCC(c3ccccc3)O2)c1` (stereo not given) reads 29.7%; that for `N=C(N)c1ccc(-c2ccc(-c3ccccc3)o2)cc1`, -50.7% (active). As to `COC12C=C/C(=C(/C(=O)OCc3ccncc3)C(=O)CCCCCCCCC3(OC)C=C/C(=C(/C(=O)OCc4ccncc4)C(=O)CCCCCCCC1)O3)O2`, the growth is 16.7%.

Consider `COC(=O)/C=C1/SC(=Nc2cccc(OC)c2)N(CCc2c[nH]c3ccc(O)cc23)C1=O`, for which the growth was 69.8%.

For `Cn1ccnc1C(=O)/C=C/c1ccc(CC(=O)Nc2cc(C(F)(F)F)cc(C(F)(F)F)c2)cc1`, the growth was 85.9%.

In the case of `CS(=O)(=O)Nc1cc(-c2ccc3ncnc(Nc4ccc5c(cnn5Cc5ccc(F)cc5)c4)c3c2)cnc1Cl`, the growth is 43.5%. Consider `CCSc1nc2scc(C)c2c(=O)[nH]1`, for which the growth is 106%. In the case of `Fc1cccc(Oc2ccc(Nc3ncnc4ccc(OCCCN5CCOCC5)cc34)cc2Cl)c1` it was 82.5%; in that of `O=C(Nc1cccc2ccccc12)NC1CC1`, 89.8%; in that of `Clc1ccc2c(NC3CCC(N4CCOCC4)CC3)ccnc2c1` (stereo not given), 66.7%. For the molecule `Cc1cc(N2CCN(CCNc3ccnc4cc(Cl)ccc34)CC2)nc(N2CCOCC2)n1`, the growth is 81.4%.

As for `c1cnc2c(-c3nc4ccc5[nH]ncc5c4c4c3CCCC4)c[nH]c2c1`, the growth is 15%. In the case of `O=C(O)c1ccc(-n2cc(/C=N/Nc3ccccc3)c(-c3ccc(F)cc3F)n2)cc1` it was 40.2%; in that of `C=C(CBr)[C@@H]1CC[C@]2(C(=O)O)CC[C@]3(C)[C@H](CC[C@@H]4[C@@]5(C)CCC(=O)C(C)(C)[C@@H]5CC[C@]43C)[C@@H]12`, 112%. For `O=C(CSC(=S)n1cnnc1)NC(=O)c1ccccc1`, the growth was 106%.

As to `CC(C)(C)CC(C)(C)NC(=O)Nc1ncccc1OCc1ccccc1`, the growth is 97.1%. Turning to `Oc1ccc(Cl)cc1/C=N\NC(=S)N/N=C/c1cc(Cl)ccc1O`, the growth was 51.2%. As to `CCc1ncnc2c1ccn2C(C)c1ccc(OC)c(F)c1` (stereo not given), the growth is 41.3%.

In the case of `C/C(=N\O)c1ccc(Cl)cc1`, the growth is 95.7%. In the case of `CN(C)CCNC(=O)c1cc2c3cc(Cl)ccc3[nH]c2c2ncccc12` it was 24.4%; in that of `O=C(/C=C/c1ccco1)Nc1ncc(Cc2cccc(C(F)(F)F)c2)s1`, 1.31% (active); in that of `Cc1cc(S(=O)(=O)/N=C(\N)n2nc(C)c(C)c2C)c(SCc2ccccc2)cc1Cl`, 91.7%. The result for `CN(c1cc2ncc(=O)[nH]c2cc1NC(N)=NCc1ccc(Cl)cc1)C1CCCCC1` reads 80.8%; that for `COc1cc(-c2nc3sccn3c2-c2ccnc(NCCNS(=O)(=O)c3ccccc3)n2)ccc1F`, 73.2%. As to `O=C(Nc1cccc(-c2ccc(N3CCOCC3)nn2)c1)Nc1cccc(C(F)(F)F)c1`, the growth was 76.8%. As to `COCCNC(=O)Nc1ccc2nc(-c3cccs3)c(-c3cccs3)nc2c1`, the growth is 101%. The result for `O=C1/C=C/[C@@H](O)[C@@H]2C[C@@H](O)C[C@H]2/C=C/CCC[C@H](CCc2ccccc2)O1` reads 30.1%. `CC(=O)Oc1ccc(/C(=C(\C)c2ccc(Cl)cc2)c2ccc(OCCN3CCCCC3)cc2)cc1`: the growth was 52.8%.

Regarding `N#Cc1nc(-c2ccc(F)cc2)oc1S(=O)(=O)N1CCOCC1`, the growth is 101%. The result for `C#CCNC(=O)[C@H](CC)[C@H]1CC[C@H](C)[C@H]([C@@H](C)[C@H](O)[C@H](C)C(=O)[C@H](CC)C2O[C@]3(C=CC(=O)[C@]4(CC[C@@](C)([C@H]5CC[C@](O)(CC)[C@H](C)O5)O4)O3)[C@H](C)C[C@@H]2C)O1` (stereo not given in full) reads 61.8%; that for `COc1ccc(CNc2c3ccccc3nc3ccccc23)cc1`, 53.9%. In the case of `Clc1cc(Cl)c(Cl)c(-c2nnc(SCc3ccncc3Br)o2)c1` it was 82.5%.
